Test [1] can be described thus: qHTS assay to identify small molecule agonists of the sonic hedgehog signaling (Shh) pathway (AID 1259368).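 Also: NIH/3T3-derived 3T3Gli1-Luc cells carrying a stable Gli1-driven firefly luciferase reporter; series mostly up to about 92 µM; nearly all actives have a fitted effect of over 15% in size.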 Summed up: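 NIH/3T3-derived 3T3Gli1-Luc cells with stably integrated Gli1-driven firefly luciferase, 2,000 cells/well, compounds added after 4 hr. Incubated 24 hr at 37C, 5% CO2; luminescence read after 30 min with luciferase reagent at room temperature.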
In general terms: Quantitative high-throughput screening tests each substance at several concentrations.

Test [2] is described as follows: qHTS assay to identify small molecule antagonists of the sonic hedgehog signaling (Shh) pathway (AID 1259369). Also: nearly all actives have a fitted effect of over 45% in size. Also: potency is read from the fitted curve at half-maximal effect. Summed up: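 NIH/3T3-derived Gli1-Luc reporter cells plated 4 h, dosed with compound, then stimulated with conditioned medium for 24 h at 37 C. Firefly luciferase luminescence read after 30 min with detection reagent at room temperature.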
The target in test [3] is Estrogen receptor beta (Homo sapiens) (UniProt Q92731). The test can be described thus: qHTS assay to identify small molecule agonists of the estrogen receptor beta (ER-beta) signaling pathway (AID 1259377; active = well fitted activation curve with a large enough effect in the signal ratio in the repeat runs, not every such curve was filed as active; the % refers to the signal ratio). A digest of the protocol:
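Measured by fluorescence intensity from a B/G FRET beta-lactamase substrate (2 h, room temperature) in ER-beta-UAS-bla HEK293T cells treated with DMSO-dissolved compounds for 16 hr at 37C and 5% CO2.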

Test [4] shares this target. Put plainly: qHTS assay to identify small molecule antagonists of the estrogen receptor beta (ER-beta) signaling pathway (AID 1259378; active = well fitted inhibition curve with a large enough effect in the signal ratio in the repeat runs, not every such curve was filed as active; the % refers to the signal ratio). A digest of the protocol: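 ER-beta-UAS-bla HEK293T (GripTite) cells in 2% charcoal-stripped FBS medium were preincubated 6 hr at 37C, dosed with compound, then stimulated with 1 nM E2 (final) for 16 hr; beta-lactamase reporter read by B/G FRET fluorescence after 2 hr substrate loading.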

Test [5] can be described thus: qHTS assay to identify small molecule agonists of the androgen receptor (AR) signaling pathway in the presence of an antagonist - cell viability counter screen (AID 1259379; active = well fitted curve in the direction sought with a large enough effect in the repeat runs; an effect the other way counts as inactive or inconclusive;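 also: MDA-kb2 human breast cancer cells carrying an MMTV luciferase reporter; series mostly up to about 92 µM; nearly all actives have a fitted effect of over 25% in size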). Summed up: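 MDA-kb2 cells (MMTV-luciferase, AR/GR), 3,000/well, 5 h attachment, then 3.0 µM nilutamide (final) and compounds at 15 concentrations. Viability by CellTiter-Fluor fluorescence after 16 h at 37 °C, 0% CO2, in the reporter wells.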

The nature of test [6]: qHTS assay to identify small molecule agonists of the estrogen receptor beta (ER-beta) signaling pathway - cell viability counter screen (AID 1259380; active = well fitted curve in the direction sought with a large enough effect in the repeat runs; an effect the other way counts as inactive or inconclusive; also: nearly all actives have a fitted effect of over 30% in size). Summed up: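 ER-beta-UAS-bla HEK293T cells in medium with 2% charcoal-stripped FBS, pre-incubated 6 hr, then treated 16 hr at 37C. Cytotoxicity read in the same wells by CellTiter-Glo luminescence after 30 min at room temperature.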

Test [7] in a line: qHTS assay to identify small molecule antagonists of the estrogen receptor beta (ER-beta) signaling pathway - cell viability counter screen (AID 1259382; active = well fitted curve in the direction sought with a large enough effect in the repeat runs; an effect the other way counts as inactive or inconclusive; also: series mostly up to about 92 µM; nearly all actives have a fitted effect of over 55% in size). A digest of the protocol: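 ER-beta-UAS-bla HEK293T cells in 2% charcoal-stripped FBS medium, treated with compound plus 1 nM 17-beta-estradiol for 16 h at 37C. Viability read by CellTiter-Glo luminescence after 30 min at room temperature in the same wells.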

Test [8] deals with Estrogen receptor (Homo sapiens) (UniProt P03372). Put plainly: qHTS assay to identify small molecule agonists of the estrogen receptor alpha (ER-alpha) signaling pathway in the presence of an antagonist (AID 1259383). Also: nearly all actives have a fitted effect of over 15% in size. Also: potency is read from the fitted curve at half-maximal effect. As to activation: top concentration of the series differs between compounds. A digest of the protocol: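 VM7Luc4E2 cells express endogenous full-length ER-alpha with an ERE-luciferase reporter and were hormone-deprived for 5 days. Compounds at 15 concentrations were added with 10.0nM ICI-182,780 for 22hr at 37C. Luminescence was read with ONE-Glo.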

Test [9] in a line: qHTS assay to identify small molecule agonists or antagonists of the thyroid stimulating hormone receptor (TSHR) signaling pathway - wild type cell line counter screen (AID 1259384). Summed up: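 Wild-type HEK293 cells were plated 18 h at 37 C/5% CO2, pin-dosed with compound plus Ro20-1724 medium, held 30 min at room temperature, then given cAMP-d2 and anti-cAMP-cryptate; fluorescence was read after 1 h. Fifteen concentrations, triplicate.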

The target in test [10] is Androgen receptor (Homo sapiens) (UniProt P10275). Put plainly: qHTS assay to identify small molecule agonists of the androgen receptor (AR) signaling pathway in the presence of an antagonist (AID 1259381). Also: nearly all actives have a fitted effect of over 15% in size. A digest of the protocol:
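MDA-kb2 cells carrying MMTV-luciferase (AR/GR responsive), 3,000 cells/well, co-treated with 3.0 uM nilutamide final. Compounds at 15 concentrations, 16 hr at 37C without CO2. Luciferase luminescence read after 30 min with ONE-Glo.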

“And” between values parts separate entries of the source, which are not always exact repeats. Identical values can stand only once. Results filed as inconclusive are left out. A structure can be active in one record and inactive in another. The source made the active and inactive calls. Unless noted, calls follow the shape of the full dose curve.

Androgen receptor (Homo sapiens), sequence (P10275 whole entry, looked up): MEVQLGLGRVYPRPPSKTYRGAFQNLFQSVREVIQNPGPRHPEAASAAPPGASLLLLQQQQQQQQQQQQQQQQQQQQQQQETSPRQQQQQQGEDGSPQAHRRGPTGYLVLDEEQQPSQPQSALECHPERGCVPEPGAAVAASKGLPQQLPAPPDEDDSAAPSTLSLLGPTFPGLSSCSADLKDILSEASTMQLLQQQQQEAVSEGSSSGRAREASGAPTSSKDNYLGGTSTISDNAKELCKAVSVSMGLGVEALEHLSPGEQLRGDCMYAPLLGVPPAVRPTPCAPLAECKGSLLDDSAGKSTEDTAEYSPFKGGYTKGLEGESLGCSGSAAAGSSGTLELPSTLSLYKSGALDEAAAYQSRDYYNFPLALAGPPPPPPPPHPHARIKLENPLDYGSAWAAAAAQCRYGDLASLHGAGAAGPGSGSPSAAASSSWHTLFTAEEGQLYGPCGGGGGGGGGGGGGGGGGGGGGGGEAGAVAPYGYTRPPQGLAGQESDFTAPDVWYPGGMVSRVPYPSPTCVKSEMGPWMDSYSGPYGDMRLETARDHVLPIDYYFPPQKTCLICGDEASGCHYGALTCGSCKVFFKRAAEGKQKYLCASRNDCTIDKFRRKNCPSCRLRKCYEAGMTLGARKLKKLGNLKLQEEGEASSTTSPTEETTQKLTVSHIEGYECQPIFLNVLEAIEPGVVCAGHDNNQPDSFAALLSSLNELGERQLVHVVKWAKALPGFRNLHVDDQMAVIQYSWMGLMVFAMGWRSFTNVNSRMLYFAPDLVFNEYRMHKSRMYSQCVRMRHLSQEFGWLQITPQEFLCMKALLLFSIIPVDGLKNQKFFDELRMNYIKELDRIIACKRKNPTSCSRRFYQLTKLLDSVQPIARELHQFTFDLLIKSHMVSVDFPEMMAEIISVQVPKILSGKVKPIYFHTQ
Estrogen receptor beta (Homo sapiens), sequence (Q92731 whole entry, looked up): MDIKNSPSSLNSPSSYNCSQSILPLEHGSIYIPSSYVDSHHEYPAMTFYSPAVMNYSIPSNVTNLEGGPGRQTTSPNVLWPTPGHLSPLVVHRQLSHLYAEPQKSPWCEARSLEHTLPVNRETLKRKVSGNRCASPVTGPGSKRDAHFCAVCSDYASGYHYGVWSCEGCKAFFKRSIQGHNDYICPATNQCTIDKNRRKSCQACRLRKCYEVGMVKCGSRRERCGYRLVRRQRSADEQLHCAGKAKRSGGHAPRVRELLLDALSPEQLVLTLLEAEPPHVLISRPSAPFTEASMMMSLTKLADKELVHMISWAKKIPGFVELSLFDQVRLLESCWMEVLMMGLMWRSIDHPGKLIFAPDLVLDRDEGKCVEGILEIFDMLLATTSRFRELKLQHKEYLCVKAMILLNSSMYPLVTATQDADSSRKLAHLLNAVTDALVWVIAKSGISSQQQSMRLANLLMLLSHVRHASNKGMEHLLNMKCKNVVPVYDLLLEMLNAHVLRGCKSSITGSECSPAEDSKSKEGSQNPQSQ
Estrogen receptor (Homo sapiens), sequence (P03372 whole entry, looked up): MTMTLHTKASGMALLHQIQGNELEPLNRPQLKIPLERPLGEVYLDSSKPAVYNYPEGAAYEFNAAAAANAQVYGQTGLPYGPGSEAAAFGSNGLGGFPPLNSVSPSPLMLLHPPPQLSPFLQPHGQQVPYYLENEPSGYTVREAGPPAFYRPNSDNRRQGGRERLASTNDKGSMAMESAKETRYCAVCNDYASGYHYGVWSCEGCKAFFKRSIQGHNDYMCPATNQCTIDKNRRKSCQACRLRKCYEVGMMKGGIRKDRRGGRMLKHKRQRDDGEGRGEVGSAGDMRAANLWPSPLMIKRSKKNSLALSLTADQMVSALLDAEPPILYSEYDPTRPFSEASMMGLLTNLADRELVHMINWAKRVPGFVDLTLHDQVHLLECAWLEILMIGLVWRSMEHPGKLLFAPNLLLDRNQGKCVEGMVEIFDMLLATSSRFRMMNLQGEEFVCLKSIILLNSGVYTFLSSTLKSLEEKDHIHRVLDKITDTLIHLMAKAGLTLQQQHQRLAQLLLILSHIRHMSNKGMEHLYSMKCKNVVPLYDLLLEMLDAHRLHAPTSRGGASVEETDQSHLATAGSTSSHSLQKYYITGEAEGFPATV

With `COC(=O)c1ccc(O)cc1`, the outcome in [1] and in test [3] was inactive. For the same compound, the Potency entry in test [2], in [4], in test [5], in [6], in test [7] and in test [8] was “inactive” throughout. The Potency entry in [9] was “inactive”.

In the case of `CC(O)COc1ccccc1` (stereo not drawn), the result in [1], in [3] and in test [10] was inactive. Also, the Potency result in [2], in test [4], in test [5], in test [6], in [7] and in test [9] was “inactive” each time.

Consider `C[C@]12C[C@H](O)[C@H]3[C@@H](CCC4=CC(=O)CC[C@@]43C)[C@@H]1CC[C@@H]2C(=O)CO`, for which the compound was called inactive in test [1] and in test [3]. For the same compound, the Potency in [2] is 2.44 µM (active) and 344 nM (active) and 750 nM (active). The Potency result in [4], in [5], in test [6], in test [7], in test [8] and in test [9] was “inactive” each time.

On to `CC(=O)c1ccc(S(=O)(=O)NC(=O)NC2CCCCC2)cc1`, for which the result in test [1], in test [3] and in test [10] was inactive. Besides, the Potency entry in test [2], in [4], in test [5], in test [6], in test [7] and in test [8] was “inactive” each time. In test [9], the Potency result was “inactive”.

In the case of `COc1cc(C=O)ccc1O`, the result in [1], in test [3] and in [10] was inactive. The Potency entry in test [2], in test [4], in test [5], in [6], in test [7] and in test [9] was “inactive” in each case.

Turning to `c1ccc2[nH]c(-c3cscn3)nc2c1`, the compound was called inactive in test [1], in test [3] and in test [10]. For the same compound, the Potency result in [2], in test [4], in test [5], in [6], in [7] and in test [9] was “inactive” in each case.

`NC(=O)N/N=C/c1ccc([N+](=O)[O-])o1`: the compound was classed as inactive in test [1] and in test [3]. Moreover, in test [2], the Potency result was “inactive and 10.9 µM (active) and 29.8 µM (active)”. The Potency result in [4], in test [5], in [6], in test [7], in [8] and in test [9] was “inactive” in each case.

As for `C=CCOC(=O)CC(C)C`, the result in test [1] and in [3] was inactive. Further, the Potency result in test [2], in test [4], in test [5], in test [6], in test [7] and in [8] was “inactive” each time. For the same compound, the Potency entry in [9] was “inactive”.

On to `CCOC(=O)C(C)(C)Oc1ccc(Cl)cc1`, for which the call in test [1] and in test [3] was inactive. The Potency entry in test [2], in [4], in test [5], in test [6], in test [7] and in test [9] was “inactive” in each case.

As to `Cc1ccc(O)c(-n2nc3ccccc3n2)c1`, the compound was called inactive in [1] and in test [3]. In addition, the Potency is 60.6 µM (active) and inactive in test [2]; “inactive and 1.54 µM (active)” in test [8]. Further, the Potency result in test [4], in test [5], in test [6], in test [7] and in test [9] was “inactive” throughout.

Consider `CCCCCCCCCCCCCCCCCC(=O)OCC(O)CO` (stereo not drawn), for which the outcome in test [1] and in [3] was inactive. Also, the Potency entry in [2], in test [4], in test [5], in test [6], in [7] and in [8] was “inactive” in each case. For the same compound, the Potency result in [9] is “inactive”.

Regarding `CC(=O)Oc1ccccc1C(=O)O`, the outcome in test [1], in test [3] and in test [10] was inactive. The Potency entry in [2], in test [4], in [5], in test [6], in test [7] and in test [8] was “inactive” each time. Also, the Potency entry in test [9] was “inactive”.

In the case of `Cc1cccc(C)c1O`, the compound was called inactive in test [1], in test [3] and in test [10]. Besides, the Potency result in test [2], in test [4], in [5], in test [6] and in test [7] was “inactive” throughout.

Turning to `CC1=NN(c2ccccc2)C(=O)C1`, the compound was classed as inactive in [1] and in test [3]. Also, the Potency entry in test [2], in test [4], in test [5], in test [6], in [7] and in test [9] was “inactive” each time.

Regarding `COCCOCCOC`, the compound was classed as inactive in [1], in test [3] and in [10]. For the same compound, the Potency result in test [2], in test [4], in test [5], in [6], in test [7] and in test [9] was “inactive” throughout.

`CCCCCCCCCCCCCC(=O)OC(C)C`: the outcome in test [1], in test [3] and in test [10] was inactive. The Potency entry in [2], in test [4], in test [5], in test [6], in [7] and in test [9] was “inactive” each time.

As for `CC(C)Cc1ccc(C(C)C(=O)O)cc1` (stereo not drawn), the compound was classed as inactive in test [1] and in [3]. Further, the Potency entry in [2], in [4], in test [5], in test [6], in test [7] and in test [8] was “inactive” throughout. Moreover, in test [9], the Potency entry was “inactive”.

For `C1CNCCN1`, the compound was called inactive in test [1] and in test [3]. Besides, the Potency in [2] is 5.61 µM (active) and inactive. Besides, the Potency result in [4], in test [5], in test [6], in test [7], in test [8] and in test [9] was “inactive” in each case.

For the compound `NC(=O)N1c2ccccc2C=Cc2ccccc21`, the outcome in [1] and in test [3] was inactive. The Potency result in test [2], in [4], in test [5], in test [6] and in test [7] was “inactive” in each case.

Source of the values: PubChem BioAssay (Tox21).
